Test results from ChEMBL document CHEMBL1961873, “Compounds: GSK PKIS; Assays: Nanosyn kinase panel” (2012).
Several values for one entry are separate records, joined by “and”; a condition that tells them apart may be missing. Identical values can stand only once.

Columns and labels:
[1] = biological target: MAP/microtubule affinity-regulating kinase 3 (Homo sapiens) (UniProt P27448); settings: at 1 µM;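 further: reported values are averaged percent inhibition of MARK3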
[2] = biological target: T1, MAP/microtubule affinity-regulating kinase 4 (Homo sapiens) (UniProt Q96L34); settings: at 0.1 µM
T1 sequence (whole entry): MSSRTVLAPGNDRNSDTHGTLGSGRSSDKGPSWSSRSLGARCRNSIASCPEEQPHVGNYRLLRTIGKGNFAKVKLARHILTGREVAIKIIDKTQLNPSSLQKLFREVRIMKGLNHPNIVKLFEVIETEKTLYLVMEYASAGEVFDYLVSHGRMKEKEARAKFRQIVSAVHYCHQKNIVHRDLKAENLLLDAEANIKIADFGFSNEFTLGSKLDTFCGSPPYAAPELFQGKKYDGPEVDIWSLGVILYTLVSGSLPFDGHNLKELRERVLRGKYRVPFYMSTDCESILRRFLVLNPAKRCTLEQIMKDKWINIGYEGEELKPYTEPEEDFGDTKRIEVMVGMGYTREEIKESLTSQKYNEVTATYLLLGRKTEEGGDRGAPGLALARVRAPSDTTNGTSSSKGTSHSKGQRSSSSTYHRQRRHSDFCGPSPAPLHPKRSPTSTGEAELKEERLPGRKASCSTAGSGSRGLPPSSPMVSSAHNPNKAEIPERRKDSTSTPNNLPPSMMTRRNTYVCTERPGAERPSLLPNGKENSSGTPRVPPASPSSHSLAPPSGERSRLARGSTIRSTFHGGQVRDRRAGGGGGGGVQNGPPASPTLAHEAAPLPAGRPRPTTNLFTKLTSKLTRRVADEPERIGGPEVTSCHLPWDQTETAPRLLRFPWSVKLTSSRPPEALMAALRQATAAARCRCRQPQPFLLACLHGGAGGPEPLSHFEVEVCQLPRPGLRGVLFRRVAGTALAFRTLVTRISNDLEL

[3] = biological target: T1, MAP/microtubule affinity-regulating kinase 4 (Homo sapiens); settings: at 1 µM
[4] = biological target: Maternal embryonic leucine zipper kinase (Homo sapiens) (UniProt Q14680); settings: at 0.1 µM
[5] = biological target: Maternal embryonic leucine zipper kinase (Homo sapiens) (UniProt Q14680); settings: at 1 µM
[6] = biological target: MAP kinase-interacting serine/threonine-protein kinase 1 (Homo sapiens) (UniProt Q9BUB5); settings: at 0.1 µM
[7] = biological target: MAP kinase-interacting serine/threonine-protein kinase 1 (Homo sapiens) (UniProt Q9BUB5); settings: at 1 µM
[8] = biological target: MAP kinase-interacting serine/threonine-protein kinase 2 (Homo sapiens) (UniProt Q9HBH9); settings: at 0.1 µM
[9] = biological target: MAP kinase-interacting serine/threonine-protein kinase 2 (Homo sapiens) (UniProt Q9HBH9); settings: at 1 µM
[10] = biological target: Serine/threonine-protein kinase MARK2 (Homo sapiens) (UniProt Q7KZI7); settings: at 0.1 µM;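 further: mean percent inhibition of PAR-1Balpha kinase activity, reported from the GSK PKIS screen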
Chain of Serine/threonine-protein kinase MARK2 (Homo sapiens) (Q7KZI7 whole entry): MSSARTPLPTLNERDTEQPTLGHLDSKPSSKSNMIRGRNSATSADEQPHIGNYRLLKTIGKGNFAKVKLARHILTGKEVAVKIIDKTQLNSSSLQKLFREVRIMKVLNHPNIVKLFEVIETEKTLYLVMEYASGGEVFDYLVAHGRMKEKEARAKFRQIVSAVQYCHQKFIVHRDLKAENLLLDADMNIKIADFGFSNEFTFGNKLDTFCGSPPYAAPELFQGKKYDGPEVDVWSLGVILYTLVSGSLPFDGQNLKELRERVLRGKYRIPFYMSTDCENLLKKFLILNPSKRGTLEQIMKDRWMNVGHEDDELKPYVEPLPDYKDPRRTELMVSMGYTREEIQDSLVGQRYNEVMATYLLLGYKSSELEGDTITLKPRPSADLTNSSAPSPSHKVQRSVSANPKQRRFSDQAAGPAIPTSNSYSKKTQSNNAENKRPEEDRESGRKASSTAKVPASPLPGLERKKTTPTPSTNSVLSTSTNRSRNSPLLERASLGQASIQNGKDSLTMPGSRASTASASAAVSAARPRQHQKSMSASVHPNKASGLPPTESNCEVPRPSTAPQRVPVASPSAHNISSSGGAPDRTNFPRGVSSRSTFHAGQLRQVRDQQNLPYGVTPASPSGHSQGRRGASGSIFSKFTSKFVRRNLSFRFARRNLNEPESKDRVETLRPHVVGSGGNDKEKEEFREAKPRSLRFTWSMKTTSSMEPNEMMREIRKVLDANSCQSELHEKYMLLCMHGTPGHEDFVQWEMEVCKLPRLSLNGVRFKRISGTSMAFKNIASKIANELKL

Chain of Maternal embryonic leucine zipper kinase (Homo sapiens) (Q14680 whole entry, looked up): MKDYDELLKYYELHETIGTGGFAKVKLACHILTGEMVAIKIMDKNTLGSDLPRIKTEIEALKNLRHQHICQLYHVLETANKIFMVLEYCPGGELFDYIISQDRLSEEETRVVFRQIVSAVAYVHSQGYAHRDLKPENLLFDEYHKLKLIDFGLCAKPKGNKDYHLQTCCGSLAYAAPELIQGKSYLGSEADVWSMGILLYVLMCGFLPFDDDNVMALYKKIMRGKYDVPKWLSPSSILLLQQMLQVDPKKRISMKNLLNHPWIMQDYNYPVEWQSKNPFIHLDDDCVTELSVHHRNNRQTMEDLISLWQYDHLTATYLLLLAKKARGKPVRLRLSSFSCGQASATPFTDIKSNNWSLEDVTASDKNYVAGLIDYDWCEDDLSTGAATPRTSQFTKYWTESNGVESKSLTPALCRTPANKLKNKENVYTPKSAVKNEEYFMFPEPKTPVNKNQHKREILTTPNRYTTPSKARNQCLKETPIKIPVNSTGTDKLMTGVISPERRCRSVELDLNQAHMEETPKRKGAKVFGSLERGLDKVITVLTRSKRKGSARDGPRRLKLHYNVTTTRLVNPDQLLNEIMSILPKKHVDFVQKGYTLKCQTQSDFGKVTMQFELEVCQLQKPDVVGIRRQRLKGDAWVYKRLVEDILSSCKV
Chain of MAP kinase-interacting serine/threonine-protein kinase 1 (Homo sapiens) (Q9BUB5 whole entry, looked up): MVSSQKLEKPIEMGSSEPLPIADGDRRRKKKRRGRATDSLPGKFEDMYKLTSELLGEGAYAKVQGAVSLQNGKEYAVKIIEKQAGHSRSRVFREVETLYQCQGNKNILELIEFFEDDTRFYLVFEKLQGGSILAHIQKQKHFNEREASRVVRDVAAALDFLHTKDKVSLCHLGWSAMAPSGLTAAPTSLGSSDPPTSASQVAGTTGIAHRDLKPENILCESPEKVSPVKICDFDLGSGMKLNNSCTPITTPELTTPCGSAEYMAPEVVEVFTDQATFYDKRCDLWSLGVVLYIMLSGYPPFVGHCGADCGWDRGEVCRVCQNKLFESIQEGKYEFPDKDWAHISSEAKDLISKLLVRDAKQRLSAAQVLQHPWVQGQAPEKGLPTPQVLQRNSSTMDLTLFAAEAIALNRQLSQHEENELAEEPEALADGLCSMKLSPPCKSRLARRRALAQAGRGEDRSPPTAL
Chain of MAP/microtubule affinity-regulating kinase 3 (Homo sapiens) (P27448 whole entry, looked up): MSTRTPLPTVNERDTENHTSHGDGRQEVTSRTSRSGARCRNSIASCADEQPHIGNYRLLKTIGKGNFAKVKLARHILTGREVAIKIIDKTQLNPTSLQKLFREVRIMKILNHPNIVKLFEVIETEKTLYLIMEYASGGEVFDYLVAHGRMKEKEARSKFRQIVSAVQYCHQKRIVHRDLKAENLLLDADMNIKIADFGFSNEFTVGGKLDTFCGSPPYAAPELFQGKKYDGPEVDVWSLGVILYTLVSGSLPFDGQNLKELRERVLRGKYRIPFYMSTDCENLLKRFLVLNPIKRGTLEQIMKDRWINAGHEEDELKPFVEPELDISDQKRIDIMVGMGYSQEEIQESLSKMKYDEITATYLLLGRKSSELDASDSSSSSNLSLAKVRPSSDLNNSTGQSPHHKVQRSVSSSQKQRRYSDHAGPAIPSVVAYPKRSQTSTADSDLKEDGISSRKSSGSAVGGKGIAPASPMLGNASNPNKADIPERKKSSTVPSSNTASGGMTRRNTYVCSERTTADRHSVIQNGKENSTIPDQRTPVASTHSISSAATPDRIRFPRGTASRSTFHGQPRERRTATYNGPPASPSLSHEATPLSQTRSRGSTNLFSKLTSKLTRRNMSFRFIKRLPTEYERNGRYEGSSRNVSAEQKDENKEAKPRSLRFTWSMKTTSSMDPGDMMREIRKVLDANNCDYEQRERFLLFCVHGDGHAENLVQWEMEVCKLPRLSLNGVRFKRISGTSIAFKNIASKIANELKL
Chain of MAP kinase-interacting serine/threonine-protein kinase 2 (Homo sapiens) (Q9HBH9 whole entry, looked up): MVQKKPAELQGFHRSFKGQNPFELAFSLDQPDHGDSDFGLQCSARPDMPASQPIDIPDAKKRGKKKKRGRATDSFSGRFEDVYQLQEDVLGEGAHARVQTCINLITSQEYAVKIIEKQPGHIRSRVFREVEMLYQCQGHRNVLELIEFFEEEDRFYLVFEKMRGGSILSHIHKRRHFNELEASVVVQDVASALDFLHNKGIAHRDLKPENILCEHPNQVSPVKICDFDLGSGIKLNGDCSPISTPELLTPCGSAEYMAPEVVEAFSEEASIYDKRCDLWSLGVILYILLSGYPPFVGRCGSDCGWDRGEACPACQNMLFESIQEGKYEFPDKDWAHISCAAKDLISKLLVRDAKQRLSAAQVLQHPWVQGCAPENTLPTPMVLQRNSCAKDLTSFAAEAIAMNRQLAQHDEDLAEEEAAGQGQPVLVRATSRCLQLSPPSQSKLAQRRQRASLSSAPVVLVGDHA

Structure (SMILES) | inhibition [1] | inhibition [2] | inhibition [3] | inhibition [4] | inhibition [5] | inhibition [6] | inhibition [7] | inhibition [8] | inhibition [9] | inhibition [10]
CCn1c(-c2nonc2N)nc2cncc(C(=O)NCCNC)c21 | 16.6% | 2.2% | 7.71% | 15.2% | 61.2% | 2.94% | 6.9% | 0.78% | 13.4% | -0.85%
COc1ccc(Nc2ncc(-c3ccccc3)o2)cc1OC | 26.7% | 2.3% | 19.4% | 0.74% | 8.76% | 2.58% | 28.8% | 4.65% | 26.1% | 1.48%
COc1cc(N2CCN(C(C)C)CC2)ccc1Nc1nc(Nc2cccc3ncccc23)c2cc[nH]c2n1 | 3.2% | 0.47% | 1.44% | -0.58% | 3.21% | 0.05% | 2.31% | -0.09% | 1.91% | -0.66%
Cc1cc(O)cc(C)c1/C=C/c1cncc(C(=O)OC(C)(C)C)c1 | 1.89% | 0.38% | 0.19% | 3.07% | 5.89% | 4.59% | 16.7% | 1.84% | 9.67% | 0.13%
CN1CCC(C(=O)Nc2n[nH]c3nc(-c4ccc(O)cc4)c(Br)cc23)CC1 | 2.99% and 3.23% | 2.14% and -0.03% | 4.18% and 0.65% | 3.6% and 2.34% | 11.7% and 8.84% | 55.1% and 58% | 77.6% and 84.9% | 6.5% and 5.49% | 36.9% and 34.7% | 1.43% and -2.51%
COc1cc(N2CCN(C(C)C)CC2)ccc1Nc1nc(Nc2cccc(F)c2C(=O)O)c2cc[nH]c2n1 | 4.97% | 1.88% | 5.09% | 2.86% | 7.68% | 3.1% | 5.88% | 1.57% | 5.1% | 1.11%
FC(F)(F)CNc1nccc(-c2cnn3ncccc23)n1 | -0.26% | 1.01% | 0.89% | 5.66% | 27.5% | 4.07% | 20.6% | 2.55% | 26.4% | 0.47%
CC1(C)CC(n2cnc(-c3ccc(F)cc3)c2-c2ccnc(N)n2)CC(C)(C)N1 | 1.48% | 1.1% | 1.23% | 2.12% | 3.51% | 1.11% | 2.81% | 0.35% | 0.79% | 0.16%
N#Cc1ccc2c(-c3ccnc(NC4CC4)n3)c(-c3ccc(F)cc3)nn2c1 | 0.43% | 0.81% | 0.11% | -0.07% | -2.83% | 1.98% | 0.7% | -0.74% | 1.03% | -0.15%
Cc1ccc(-c2cc3c(NC(=O)C4CC4)ncnc3o2)cc1 | 7.2% | 1.77% | 3.33% | 2.47% | 4.56% | 1.56% | 6.36% | 1.94% | 5.77% | 1.3%
NS(=O)(=O)c1cccc(N/C=C2\C(=O)Nc3ccccc32)c1 | 17% | 4.17% | 15.5% | 5.46% | 19% | 2.36% | 4.02% | 1.04% | 2.05% | 2.99%
CC(C)c1ccc(-c2cc(-c3c[nH]nc3-c3ccccn3)ccn2)cc1 | 0.71% | -0.28% | 0.5% | 1.44% | 3.48% | 1.48% | 3.11% | 0.97% | 2.83% | -2.82%
Fc1cccc(COc2ccc(Nc3ncncc3C#Cc3ccccc3)cc2Cl)c1 | 4.26% | 0.48% | 1.07% | 3.34% | 4.69% | 3.32% | 11.8% | 2.53% | 6.84% | 0.96%
c1cnn2ncc(-c3ccnc(NCCCN4CCOCC4)n3)c2c1 | -0.34% | 1.05% | 2.05% | 4.35% | 11.9% | 4.1% | 10.9% | 1.64% | 7.83% | -1.43%
O=C(O[C@H]1CN[C@H](C#Cc2cc3ncnc(Nc4ccc5c(cnn5Cc5ccccc5)c4)c3s2)C1)N1CCOCC1 | 2.28% | 0.43% | 2.44% | -2.54% | -1.35% | 1.01% | 9.35% | 0.04% | 11.5% | -1.65%
COc1ccc2ncn(-c3cc(O[C@H](C)c4ccccc4C(F)(F)F)c(C(N)=O)s3)c2c1 | 1.97% | -0.65% | 5.41% | -0.14% | 2.51% | -0.15% | 3.25% | 0.74% | 4.03% | 0.4%
CS(=O)(=O)CCNCc1ccc(-c2ccc3ncnc(Nc4ccc(OCc5ccccc5)cc4)c3c2)o1 | -0.22% | 2.33% | 1.3% | 6.32% | 3.76% | 2.89% | 6.82% | 3.2% | 15.7% | -0.24%
Cc1cc(O)cc(C)c1/C=C/c1cncc(C(N)=O)c1 | 3.59% | 0.98% | 1.6% | 3.07% | 3.76% | 9.34% | 44.9% | 4.98% | 37.8% | 0.97%
NS(=O)(=O)c1ccc(N/N=C2\C(=O)Nc3ccc(C(=O)NCc4ccncc4)cc32)cc1 | 34.4% | 4.76% | 33.7% | 49.6% | 90.6% | 2.18% | 10.9% | 1.66% | 6.27% | 0.88%
CNC(=O)c1ncccc1Nc1nc(Nc2cc3c(cc2OC)CCCN3C(=O)CN(C)C)nc2[nH]ccc12 | 3.77% | 2.04% | 4.01% | 3.77% | 18.2% | 2.12% | 3.28% | 1.22% | 1.54% | 2.14%

Structure (SMILES) | inhibition [1] | inhibition [2] | inhibition [3] | inhibition [4] | inhibition [5] | inhibition [6] | inhibition [7] | inhibition [8] | inhibition [9] | inhibition [10]
CN(c1ccc(NC(=O)NCCN2CCOCC2)cc1)c1ccnc(Nc2ccc(CS(C)(=O)=O)cc2)n1 | 9.85% | 1.24% | 5.47% | 2.36% | 7.07% | 2.87% | 8.84% | 2.32% | 9.63% | 0.88%
O=C(O[C@H]1CN[C@H](C#Cc2cc3ncnc(Nc4ccc(OCc5cccc(F)c5)c(Cl)c4)c3s2)C1)N1CCOCC1 | 10.1% | 1.79% | 0.94% | 3.76% | 4.67% | 4.6% | 11.4% | 5.13% | 13.2% | 6.4%
CCCNc1cccc(-n2ncc3c(N/N=C/c4ccncc4)ncnc32)c1 | 9.23% | 0.58% | 9.44% | -0.14% | 3.93% | 31.2% | 69.1% | 37.6% | 72.2% | 0.04%
CNC(=O)c1sc(-n2cnc3cc(OC)c(OC)cc32)cc1OCc1ccccc1C(F)(F)F | 3.64% | 2.02% | 3.13% | 2.63% | 2% | 3.25% | 4.03% | 0.55% | 2.13% | -0.7%
COc1ccccc1-c1cc(/C=C2\C(=O)Nc3ncc(Br)cc32)cc(Br)c1O | 1.27% | 2.01% | 5.18% | 4.33% | 8.21% | 4.21% | 11.7% | 7.61% | 40.1% | -0.96%
CC1=C(C(=O)Nc2ccc3[nH]nc(C)c3c2)C(c2ccc(C(F)(F)F)cc2)CC(=O)N1 (stereo not given) | 5.26% | -0.05% | 3.18% | 3.65% | 18% | 3.53% | 6.23% | 1.45% | 4.23% | 0.75%
CC1=C(C(=O)Nc2ccc3[nH]ncc3c2)C(c2ccc(F)cc2)N=C(c2ccc(C(F)(F)F)nc2)N1 (stereo not given) | 1.71% | 0.35% | 2.44% | 2.15% | 5.11% | 2.55% | 4.82% | 0.9% | 3.32% | -1.01%
N#Cc1cccc(Nc2ncc(-c3ccccc3)o2)c1 | 7.34% | -0.09% | 1.81% | -0.12% | 2.2% | 2.67% | 10.1% | 2.19% | 8.7% | -0.17%
CCOc1ccc2c(-c3ccnc(Nc4cc(OC)cc(C(F)(F)F)c4)n3)cnn2n1 | -0.83% | -0.72% | 2.36% | 3.83% | 10.3% | 4.65% | 8.47% | 2.3% | 4.37% | 0.85%
CCN1CCC(C(=O)Nc2n[nH]c3nnc(-c4cccc(F)c4F)cc23)CC1 | 1.76% | 0.44% | 2.52% | -1.02% | -1.79% | 1.56% | 3.13% | 0.51% | 1.47% | -2.48%
CCS(=O)(=O)c1ccc(OC)c(Nc2ncc(-c3cccc(C(C)=O)c3)o2)c1 | 10.1% | 0.67% | 1.52% | 2.17% | 7.46% | 3.04% | 12.2% | 2.96% | 6.18% | -1.1%
Nc1nccc(-c2c(-c3ccc(F)cc3)ncn2C2CCNCC2)n1 | 0.65% and -2.22% | -0.05% and 0.87% | 0.67% and 0.98% | -3.33% and -1.76% | 4.7% and 0.94% | -0.09% and 1.2% | 12.4% and 3.16% | 0.4% and 0.49% | 4.75% and 1.44% | 0.15% and 0.08%
COc1ccc(-c2nn3ncccc3c2-c2ccnc(Nc3ccc(F)c(F)c3)n2)cc1 | 10.5% | 1.45% | 1.84% | 3.07% | 4.64% | 2.98% | 6.32% | 2.16% | 6.26% | 0.52%
CCS(=O)(=O)c1ccc(OC)c(Nc2ncc(-c3cccc(F)c3)o2)c1 | 2.56% | 2.11% | 2.65% | 7% | 15.4% | 3.79% | 19.5% | 1.15% | 12.2% | 2.49%
COC(=O)Nc1nc2cc(Oc3ccc(NC(=O)Nc4ccccc4)cc3)ccc2[nH]1 | 2.58% | 1.19% | 0.89% | 0.33% | 2.1% | 3% | 6.54% | 1.92% | 4.02% | 0.31%
Cc1nnc(-c2cccc(-c3ccc(C(=O)NCC4CC4)cc3)c2)o1 | 7.47% | 1.79% | 2.85% | 0.44% | 6.34% | 4.66% | 6.32% | 2.35% | 6.05% | 0.64%
O=C(Nc1n[nH]c2nnc(-c3cccnc3)cc12)C1CC1 | 1.25% | 0.54% | 0.56% | -0.51% | 1.48% | 0.68% | -0.29% | 0.77% | 2.11% | 0.83%
O=C(O[C@H]1CN[C@H](C#Cc2cc3ncnc(Nc4ccc5c(ccn5Cc5cc(F)ccc5F)c4)c3s2)C1)N1CCOCC1 | 1.49% | 2.82% | 0.75% | 5.51% | 5.23% | 2.17% | 5.94% | 1.3% | 1.83% | 0.88%
OCCCNc1nccc(-c2c(-c3ccc(F)cc3)nn3cc(C(F)(F)F)ccc23)n1 | 3.84% | 0.24% | 2.09% | 0.52% | 2.27% | 2.61% | 6.2% | 2.75% | 3.6% | -1.06%
